Experimental data: paper PMC7862700, “An all-to-all approach to the identification of sequence-specific readers for epigenetic DNA modifications on cytosine”

Legend:
Assay in all cases: DAPPL (digital affinity profiling via proximity ligation, sequencing); 10 mM Tris-HCl pH 7.5, 50 mM NaCl, 1 mM DTT, 4% glycerol, room temperature, 30 min; GST-TFs on glutathione beads, 16-mer random dsDNA library, 0.1% formaldehyde crosslink after washing; high values mean tight binding
Conditions in all cases: protein: recombinant; tags: N-terminal GST; dsDNA, one strand shown
[1] = biological target: T1, ERF (Homo sapiens, UniProt P50548 1-548)
T1 sequence: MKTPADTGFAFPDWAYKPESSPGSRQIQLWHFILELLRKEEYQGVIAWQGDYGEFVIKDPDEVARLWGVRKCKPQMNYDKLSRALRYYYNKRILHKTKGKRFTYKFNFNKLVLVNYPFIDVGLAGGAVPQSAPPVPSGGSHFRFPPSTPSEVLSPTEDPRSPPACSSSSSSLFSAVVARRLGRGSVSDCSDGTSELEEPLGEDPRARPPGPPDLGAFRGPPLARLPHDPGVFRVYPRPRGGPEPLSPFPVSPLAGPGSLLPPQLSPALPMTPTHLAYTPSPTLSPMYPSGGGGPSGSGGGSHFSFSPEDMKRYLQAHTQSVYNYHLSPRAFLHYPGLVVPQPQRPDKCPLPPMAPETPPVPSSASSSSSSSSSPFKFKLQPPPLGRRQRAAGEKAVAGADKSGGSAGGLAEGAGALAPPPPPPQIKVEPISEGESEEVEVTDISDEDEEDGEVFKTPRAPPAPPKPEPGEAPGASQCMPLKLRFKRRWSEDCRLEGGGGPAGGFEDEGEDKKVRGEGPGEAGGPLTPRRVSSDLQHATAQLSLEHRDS
Procedure, shortened: (§1)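 Human transcription factors carrying a GST fusion were produced in yeast, bound to glutathione beads, tagged with DNA barcodes and pooled together with a tag-only sample. Each pool was held with 200 nmole of a random double-stranded 16-mer DNA library in Tris/NaCl/DTT/glycerol buffer for 30 min at room temperature, then washed, crosslinked in 0.1% formaldehyde, proximity-ligated with BsaI/T4 ligase (1 h, 37 °C), PCR-amplified and sequenced on an Illumina NextSeq500. Binding signal is the read frequency of each hexamer for a given factor divided by its frequency in the tag-only sample.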

[2] = biological target: T2, ETV3L (Homo sapiens, UniProt Q6ZN32 1-361)
T2 sequence: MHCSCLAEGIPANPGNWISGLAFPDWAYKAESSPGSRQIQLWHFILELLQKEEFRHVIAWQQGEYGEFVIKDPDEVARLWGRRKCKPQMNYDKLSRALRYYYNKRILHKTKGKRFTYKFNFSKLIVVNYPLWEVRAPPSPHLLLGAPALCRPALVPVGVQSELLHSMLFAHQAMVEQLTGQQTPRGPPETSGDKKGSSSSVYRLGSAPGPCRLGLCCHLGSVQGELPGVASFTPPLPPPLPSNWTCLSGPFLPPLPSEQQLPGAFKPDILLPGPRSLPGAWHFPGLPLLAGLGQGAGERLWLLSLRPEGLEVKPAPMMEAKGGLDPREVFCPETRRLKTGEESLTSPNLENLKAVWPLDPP
Procedure, shortened: as §1

[3] = biological target: T3, ETS2 (Homo sapiens, UniProt P15036 1-469)
T3 sequence: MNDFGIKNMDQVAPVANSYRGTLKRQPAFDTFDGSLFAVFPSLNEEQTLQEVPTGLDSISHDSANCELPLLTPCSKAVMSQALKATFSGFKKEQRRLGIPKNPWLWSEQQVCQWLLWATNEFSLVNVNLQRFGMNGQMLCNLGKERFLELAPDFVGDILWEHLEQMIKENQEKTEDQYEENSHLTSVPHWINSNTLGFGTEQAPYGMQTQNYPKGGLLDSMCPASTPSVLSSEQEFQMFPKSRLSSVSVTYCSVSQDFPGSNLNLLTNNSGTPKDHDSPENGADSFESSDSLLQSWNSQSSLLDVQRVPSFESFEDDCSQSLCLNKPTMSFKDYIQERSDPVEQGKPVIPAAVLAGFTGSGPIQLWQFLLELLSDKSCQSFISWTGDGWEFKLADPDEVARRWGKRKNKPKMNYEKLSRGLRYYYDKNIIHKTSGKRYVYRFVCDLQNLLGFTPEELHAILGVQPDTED
Procedure, shortened: as §1

[4] = biological target: T4, SPDEF (Homo sapiens, UniProt O95238 1-335)
T4 sequence: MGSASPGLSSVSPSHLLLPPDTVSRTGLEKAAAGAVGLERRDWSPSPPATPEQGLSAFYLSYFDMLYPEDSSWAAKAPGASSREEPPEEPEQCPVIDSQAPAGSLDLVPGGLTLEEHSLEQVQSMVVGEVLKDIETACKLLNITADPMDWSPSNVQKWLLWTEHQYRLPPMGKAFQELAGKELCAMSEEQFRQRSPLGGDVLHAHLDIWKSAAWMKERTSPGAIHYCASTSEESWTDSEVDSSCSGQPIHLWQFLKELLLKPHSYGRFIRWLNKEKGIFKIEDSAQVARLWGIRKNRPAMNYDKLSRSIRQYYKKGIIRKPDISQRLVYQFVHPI
Procedure, shortened: as §1

[5] = biological target: T5, ETV7 (Homo sapiens, UniProt Q9Y603 1-341)
T5 sequence: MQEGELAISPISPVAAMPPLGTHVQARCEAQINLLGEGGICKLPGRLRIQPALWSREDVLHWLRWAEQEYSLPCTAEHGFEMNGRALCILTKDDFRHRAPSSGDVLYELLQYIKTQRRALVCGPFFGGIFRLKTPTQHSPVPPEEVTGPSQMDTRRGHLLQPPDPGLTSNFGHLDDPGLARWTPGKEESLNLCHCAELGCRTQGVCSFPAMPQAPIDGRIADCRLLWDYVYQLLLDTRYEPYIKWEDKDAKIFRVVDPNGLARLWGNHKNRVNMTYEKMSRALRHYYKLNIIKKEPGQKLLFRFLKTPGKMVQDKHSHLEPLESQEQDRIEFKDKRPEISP
Procedure, shortened: as §1

[6] = biological target: T6, ELF5 (Homo sapiens, UniProt Q9UKW6-2 1-255)
T6 sequence: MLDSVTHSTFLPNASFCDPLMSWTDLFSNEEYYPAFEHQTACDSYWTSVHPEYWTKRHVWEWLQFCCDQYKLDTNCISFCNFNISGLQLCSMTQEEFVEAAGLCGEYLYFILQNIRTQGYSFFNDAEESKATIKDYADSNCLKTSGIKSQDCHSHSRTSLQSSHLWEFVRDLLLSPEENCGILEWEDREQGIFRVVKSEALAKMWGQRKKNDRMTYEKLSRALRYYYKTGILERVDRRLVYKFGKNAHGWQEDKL
Procedure, shortened: as §1

[7] = biological target: T7, ETV3 (Homo sapiens, UniProt P41162-2 1-143)
T7 sequence: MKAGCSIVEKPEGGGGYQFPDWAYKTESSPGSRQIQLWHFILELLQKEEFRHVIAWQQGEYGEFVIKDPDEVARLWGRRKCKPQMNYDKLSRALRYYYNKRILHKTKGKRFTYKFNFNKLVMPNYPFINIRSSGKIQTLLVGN
Procedure, shortened: as §1

[8] = biological target: ETV6 (Homo sapiens, UniProt P41212 1-452)
Sequence of ETV6 (P41212 whole entry): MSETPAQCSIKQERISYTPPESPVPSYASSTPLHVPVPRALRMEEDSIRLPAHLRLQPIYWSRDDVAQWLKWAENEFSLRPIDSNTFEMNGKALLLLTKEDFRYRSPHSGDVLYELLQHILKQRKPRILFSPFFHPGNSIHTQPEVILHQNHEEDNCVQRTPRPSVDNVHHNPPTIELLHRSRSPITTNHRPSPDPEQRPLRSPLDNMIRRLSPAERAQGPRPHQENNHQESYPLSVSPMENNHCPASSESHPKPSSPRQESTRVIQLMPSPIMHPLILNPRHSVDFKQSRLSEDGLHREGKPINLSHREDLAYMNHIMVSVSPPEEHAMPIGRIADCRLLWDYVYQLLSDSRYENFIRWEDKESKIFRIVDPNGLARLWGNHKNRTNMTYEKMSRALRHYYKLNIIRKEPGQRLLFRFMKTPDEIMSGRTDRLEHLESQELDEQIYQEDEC
Procedure, shortened: as §1

Sequence	binding signal [1]	binding signal [2]	binding signal [3]	binding signal [4]	binding signal [5]	binding signal [6]	binding signal [7]	binding signal [8]
ACTCTA	1.56 fold enrichment (6-mer frequency, TF over GST control)	1.39 fold enrichment (6-mer frequency, TF over GST control)	1.39 fold enrichment (6-mer frequency, TF over GST control)	1.38 fold enrichment (6-mer frequency, TF over GST control)	1.34 fold enrichment (6-mer frequency, TF over GST control)	1.41 fold enrichment (6-mer frequency, TF over GST control)	1.48 fold enrichment (6-mer frequency, TF over GST control)	1.33 fold enrichment (6-mer frequency, TF over GST control)
CTATTG	1.37 fold enrichment (6-mer frequency, TF over GST control)	1.27 fold enrichment (6-mer frequency, TF over GST control)	1.35 fold enrichment (6-mer frequency, TF over GST control)	1.18 fold enrichment (6-mer frequency, TF over GST control)	1.25 fold enrichment (6-mer frequency, TF over GST control)	1.23 fold enrichment (6-mer frequency, TF over GST control)	1.42 fold enrichment (6-mer frequency, TF over GST control)	1.35 fold enrichment (6-mer frequency, TF over GST control)
TACCGG	1.4 fold enrichment (6-mer frequency, TF over GST control)	1.47 fold enrichment (6-mer frequency, TF over GST control)	1.6 fold enrichment (6-mer frequency, TF over GST control)	1.77 fold enrichment (6-mer frequency, TF over GST control)	1.36 fold enrichment (6-mer frequency, TF over GST control)	1.71 fold enrichment (6-mer frequency, TF over GST control)	1.76 fold enrichment (6-mer frequency, TF over GST control)	1.68 fold enrichment (6-mer frequency, TF over GST control)
TCAAAG	1.08 fold enrichment (6-mer frequency, TF over GST control)	1.12 fold enrichment (6-mer frequency, TF over GST control)	1.12 fold enrichment (6-mer frequency, TF over GST control)	1.01 fold enrichment (6-mer frequency, TF over GST control)	1.1 fold enrichment (6-mer frequency, TF over GST control)	1.04 fold enrichment (6-mer frequency, TF over GST control)	1.07 fold enrichment (6-mer frequency, TF over GST control)	1.09 fold enrichment (6-mer frequency, TF over GST control)
TGCACT	1.28 fold enrichment (6-mer frequency, TF over GST control)	1.34 fold enrichment (6-mer frequency, TF over GST control)	1.32 fold enrichment (6-mer frequency, TF over GST control)	1.4 fold enrichment (6-mer frequency, TF over GST control)	1.42 fold enrichment (6-mer frequency, TF over GST control)	1.29 fold enrichment (6-mer frequency, TF over GST control)	1.35 fold enrichment (6-mer frequency, TF over GST control)	1.41 fold enrichment (6-mer frequency, TF over GST control)
CTTACA	1.34 fold enrichment (6-mer frequency, TF over GST control)	1.26 fold enrichment (6-mer frequency, TF over GST control)	1.14 fold enrichment (6-mer frequency, TF over GST control)	1.34 fold enrichment (6-mer frequency, TF over GST control)	1.23 fold enrichment (6-mer frequency, TF over GST control)	1.35 fold enrichment (6-mer frequency, TF over GST control)	1.29 fold enrichment (6-mer frequency, TF over GST control)	1.24 fold enrichment (6-mer frequency, TF over GST control)
CGTTAC	1.16 fold enrichment (6-mer frequency, TF over GST control)	1.18 fold enrichment (6-mer frequency, TF over GST control)	1.23 fold enrichment (6-mer frequency, TF over GST control)	1.1 fold enrichment (6-mer frequency, TF over GST control)	1.11 fold enrichment (6-mer frequency, TF over GST control)	1.15 fold enrichment (6-mer frequency, TF over GST control)	1.14 fold enrichment (6-mer frequency, TF over GST control)	1.12 fold enrichment (6-mer frequency, TF over GST control)
